HP1b binding inh: HTS for Inhibitors of HP1-beta Chromodomain Interactions with Methylated Histone Tails; Chromobox protein homolog 1 (Homo sapiens), P83916; AlphaScreen HP1-beta / biotin-H3K9me3 peptide binding; Potency, µM (titrated, usually from 114 µM), for the others: top-dose activity change, negative = inhibition, usual class: inhibitors; 390,000 tested, 0.56% active; also: nearly all actives have a fitted effect of over 70% in size
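Compound inhibition of the preformed complex between 50 nM HP1-beta and 50 nM biotinylated H3K9me3 peptide was read by AlphaScreen. Buffer was PBS pH 7.4 with 0.01% Tween-20. Incubations ran 30 min at room temperature, with 10 ug/mL donor/acceptor beads.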
G9a inh: qHTS Assay for Inhibitors of Histone Lysine Methyltransferase G9a. Histone-lysine N-methyltransferase EHMT2 (Homo sapiens), Q96KQ7. G9a H3K9 monomethylation, AlphaScreen, 2 h. Potency, µM (series often up to 102 µM), without a hit: at the highest dose activity, negative = inhibition, most hits filed as inhibitors. 350,000 tested, 8.8% active. AID 504332, 2011; also: % is scaled to controls: 0 for no effect and ±100 for the full control effect; nearly all actives have a fitted effect of over 75% in size
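Compounds were preincubated with 20 nM G9a for 15 min, after which biotinylated H3K9 peptide (500 nM) and SAM (20 uM) started a 2 h room-temperature reaction. Monomethylated product was quantified by antibody-based AlphaScreen chemiluminescence.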
BAZ2B inh: qHTS Assay for Inhibitors of BAZ2B. AID 504333, 2011. Bromodomain adjacent to zinc finger domain protein 2B (Homo sapiens), Q9UIF8. Potency, µM (top dose mostly 114 µM), without a hit: top-dose activity change, negative = inhibition, usual class: inhibitors. AlphaScreen BAZ2B-H3K14Ac peptide displacement. 360,000 tested, 4.4% active; also: % is scaled to controls: 0 for no effect and ±100 for the full control effect; nearly all actives have a fitted effect of over 60% in size
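AlphaScreen luminescence quantifies BAZ2B engagement of H3K14Ac peptide; the protein and biotinylated peptide are both at 50 nM final, buffer PBS pH 7.4 with 0.01% Tween-20, all steps at room temperature.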
JMJD2A Tudor: qHTS Assay for Inhibitors of JMJD2A-Tudor Domain. Potency, µM (highest dose often 114 µM), without a hit: at the highest dose activity change, negative = inhibition, hits mostly inhibitors. AlphaScreen JMJD2A-Tudor / H3K4me3 peptide binding. Lysine-specific demethylase 4A (Homo sapiens), O75164. 390,000 tested, 4.4% active; also: % is scaled to controls: 0 for no effect and ±100 for the full control effect; nearly all actives have a fitted effect of over 50% in size
Target sequence (O75164 whole entry, looked up, the tested form may be a part): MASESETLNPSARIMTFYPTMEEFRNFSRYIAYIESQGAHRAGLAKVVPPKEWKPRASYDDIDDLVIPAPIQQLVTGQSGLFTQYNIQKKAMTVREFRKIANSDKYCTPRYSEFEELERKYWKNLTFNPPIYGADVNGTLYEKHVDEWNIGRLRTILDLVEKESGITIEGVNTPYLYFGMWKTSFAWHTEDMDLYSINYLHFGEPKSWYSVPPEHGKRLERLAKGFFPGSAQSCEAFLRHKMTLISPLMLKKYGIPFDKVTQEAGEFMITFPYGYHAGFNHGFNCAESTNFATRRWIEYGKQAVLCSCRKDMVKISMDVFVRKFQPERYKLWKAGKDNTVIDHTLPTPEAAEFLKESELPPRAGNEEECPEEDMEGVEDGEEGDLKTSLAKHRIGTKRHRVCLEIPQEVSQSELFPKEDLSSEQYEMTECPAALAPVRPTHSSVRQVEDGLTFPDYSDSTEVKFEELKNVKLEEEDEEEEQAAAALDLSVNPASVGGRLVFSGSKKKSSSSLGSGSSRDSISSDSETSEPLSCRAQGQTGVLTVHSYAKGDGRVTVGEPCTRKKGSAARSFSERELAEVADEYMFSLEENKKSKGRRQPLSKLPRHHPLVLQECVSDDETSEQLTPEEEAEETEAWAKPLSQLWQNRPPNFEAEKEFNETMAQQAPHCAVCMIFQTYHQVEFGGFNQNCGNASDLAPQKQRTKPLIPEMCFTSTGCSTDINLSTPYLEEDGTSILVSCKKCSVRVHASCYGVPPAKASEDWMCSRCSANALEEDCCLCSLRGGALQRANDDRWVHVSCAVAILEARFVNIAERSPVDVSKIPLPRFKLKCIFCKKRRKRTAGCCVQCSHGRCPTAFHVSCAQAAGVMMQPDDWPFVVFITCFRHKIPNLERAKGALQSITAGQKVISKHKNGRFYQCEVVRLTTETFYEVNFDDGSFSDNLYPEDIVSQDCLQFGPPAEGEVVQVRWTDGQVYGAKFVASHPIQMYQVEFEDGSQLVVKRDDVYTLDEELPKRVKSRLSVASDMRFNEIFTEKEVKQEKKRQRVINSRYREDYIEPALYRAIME
Sfp PPTase inh: qHTS Assay for Inhibitors of Bacillus subtilis Sfp phosphopantetheinyl transferase (PPTase); 4'-phosphopantetheinyl transferase ffp (Bacillus subtilis), Q9F4F7; Biochemical Sfp PPTase activity, qHTS; Potency, µM, inactives show largest response in the series, negative = inhibition, usual class: inhibitors; 310,000 tested, 3.5% active;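 also: the enzyme is Sfp with the accession as filed and its product quenches rhodamine fluorescence; 0% = enzyme reaction without inhibitor and -100% = no enzyme wells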
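Step 1, compound plus 15 nM Sfp-PPTase, 15 min, room temperature. Step 2, add rhodamine-CoA (5 uM) and BHQ-2-YbbR (12.5 uM). Step 3, read 525/598 nm fluorescence at 0 and 30 min.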
Numbers without * were called inactive; ? = inconclusive; . = no result given; ! = a repeat was not active; [ ] = dose if it differs, or a comment. This is a sample that favours compounds with a hit; in the whole collection about 12% have one here. Calls follow the shape of the dose curve; as a rule, active = well fitted curve in the direction sought with a large enough effect; inconclusive = small, poorly fitted or top-dose-only effect, or another doubt; inactive = no such curve, though single readings can be large; an effect the other way counts as inactive or inconclusive. Potency is read from the fitted curve at half-maximal effect.

SMILES | HP1b binding inh | G9a inh | BAZ2B inh | JMJD2A Tudor | Sfp PPTase inh
O=C(NC(NNc1ccc([N+](=O)[O-])cc1)(C(F)(F)F)C(F)(F)F)c1ccc(Cl)cc1 | -31.7% | 39.8µM* | -38.9% | ? | -10.5%
Oc1cc(O)c2c(c1)OC(c1cc(O)c(O)c(O)c1)C(O)C2 (stereo not drawn) | . | ? | . | . | -77.3%
Cn1c(CC(=O)Nc2ccc(Cl)c(Cl)c2)n[nH]c1=S | 12.1% | 14.1µM* | -1.7% | -11.0% | -24.4%
CCc1c(C)sc(NC(=S)NC(C)C2CCCO2)c1C(=O)OC (stereo not drawn) | 7.7% | -35.8% | ? | -21.6%[57.1 µM] | 3.4%
Cc1ccc(/C=C2\SC(=S)N(CCC(=O)NCCCN3CCOCC3)C2=O)cc1 | 11.5% | -13.7% | -24.2% | -35.7% | 14.0%
C(=N\N1CCN(Cc2ccccc2)CC1)/c1ccccc1 | 4.8% | ? | ? | -9.6%[11.4 µM] | 9.5%
N/C(Cc1ccc([N+](=O)[O-])cc1)=N\OC(=O)c1cccc(Br)c1 | 14.8% | -1.9%[59 µM] | -10.3% | -11.4% | -23.6%
CCOC(=O)c1scc(-c2ccccc2)c1S(=O)(=O)Nc1ccccc1OC | -20.0% | 14.1µM* | ? | -24.3% | .
Brc1ccccc1C1CC(c2ccccc2)=Nc2ccccc2N1 (stereo not drawn) | -24.3% | ? | ? | 39.8µM* | -23.0%
Cc1[nH]n(-c2ccccc2)c(=O)c1/C=N/N(C)c1ccccc1 | -16.8% | 12.6µM* | ? | ? | -17.9%
COc1ccc(CN2CCN(c3ccccc3OC)CC2)cc1OC | ? | . | 50.1µM* | 22.4µM* | -21.5%
COc1ccccc1NCCC(=O)OCC(=O)NC1CC1 | 35.9% | 27.1%[59 µM] | -7.0% | -5.9% | -9.7%
Cc1ccc(C(=S)N2CCN(Cc3ccccc3)CC2)cc1 | -5.7% | ? | ? | -21.0% | 11.2µM*
COc1ccc(OC)c(CNC(=O)CCCn2c(=O)c3cccn3c3cccnc32)c1 | 29.4% | 11.6%[59 µM] | -1.2% | 3.7% | .
Cc1ccc(C(=O)Nc2cccnc2)cc1NC(=O)c1ccco1 | 16.3% | -3.0%[59 µM] | 6.3% | -15.7% | 14.9%
CCn1c(CCNC(=O)c2ccccc2Cl)n[nH]c1=S | 33.2% | . | 3.9% | 39.8µM* | 6.4%
O=C(Nc1ccc(F)cc1F)c1cc(-c2ccco2)nc2ccccc12 | 17.3% | 44.7µM* | 4.5% | -11.7% | 31.6µM*
CCn1c(CNC(=O)C23CC4CC(CC(C4)C2)C3)nnc1SCC(=O)Nc1nnc(C)s1 | 38.0% | 7.3% | -2.0% | -19.7% | 15.3%
CN(C)CCCN(C(=O)COc1ccc(Cl)cc1)c1nc2ccc(F)cc2s1 | 39.9% | 56.2µM* | 16.2% | -9.1% | -22.6%
O=C(Nc1ncc(Br)s1)C(Cc1ccccc1)n1cccc1 (stereo not drawn) | -8.4% | 44.7µM* | 44.7µM* | ? | -10.3%
COc1ccc(CCN(C)C(=O)CNC(=O)c2ccc3c(c2)OCO3)cc1OC | 27.2% | 5.0% | -37.9% | -5.1% | -7.3%
CCOC(=O)/C(C#N)=C(C)/C=C1\Sc2ccccc2N1CC | 10.6% | -4.3%[59 µM] | 4.2% | -12.9% | 8.9%
COCc1[nH]c(=S)c(C#N)cc1C(=O)OC | ? | -137.3%[59 µM] | -7.6% | 22.4µM* | 8.91µM*
O=C(CSc1nnc(-c2cccs2)n1Cc1ccco1)Nc1ccc2c(c1)OCO2 | 15.9% | -40.8%[12.7 µM] | ? | -32.3% | ?
CCn1c(SCC(=O)Nc2cccnc2Cl)nnc1-c1ccccc1 | -10.0% | 0.2%[59 µM] | 8.6% | -8.8% | 14.7%
SMILES | HP1b binding inh | G9a inh | BAZ2B inh | JMJD2A Tudor | Sfp PPTase inh
COc1ccc(NC(=S)Nc2ncccc2C)c(OC)c1 | ? | ? | 39.8µM* | 50.1µM* | -25.5%
COc1ccc(-c2nc(SC(C)C(=O)Nc3ccc(NC(C)=O)cc3)n[nH]2)cc1 (stereo not drawn) | 33.6% | 7.4%[0.501 µM] | -1.8% | ? | .
C[C@@H](C(=O)N1CCN(C(=O)OC(C)(C)C)CC1)n1cc(CCC(=O)O)nn1 | 36.4% | -43.4%[59 µM] | -22.2% | -13.3% | 8.7%
CCCc1nnc(NC(=O)CCC(=O)N2CCC(C)CC2)s1 | 18.6% | 11.5% | 3.6% | -15.2% | 2.5%
O=C(NCC(=O)N(c1cccnc1)C(C(=O)NC1CCCCC1)c1ccccc1)c1ccco1 (stereo not drawn) | 29.5% | -5.8% | 9.0% | -1.4% | -1.4%
Cc1nc(NS(=O)(=O)c2ccc(Br)cc2)c2c3c(sc2n1)CCC3 | 32.0% | -20.4%[12.7 µM] | ? | -16.5% | 2.0%

Source: PubChem (National Center for Advancing Translational Sciences (NCATS))
